Data from PubChem BioAssay AID2202239 (National Center for Advancing Translational Sciences (NCATS), 2025).
Activity calls are given as the source filed them. Calls come from the whole dose curve; as a rule, active = well fitted inhibition curve with a large enough effect; inactive = flat fitted curve, though single readings scatter. Square brackets hold non-standard residues; d marks the D form. Peptide text beside a SMILES is read from it. * marks the point of attachment. Dolaproine = CO[C@@H]([C@@H]1CCCN1)[C@@H](C)C(=O)O; Dil = CC[C@H](C)[C@H](NC)[C@@H](CC(=O)O)OC; NMe2Val = CC(C)[C@@H](C(=O)*)N(C)C; X1 = C[C@@H](N*)[C@@H](O)c1ccccc1; NMeV = CN[C@H](C(=O)O)C(C)C

Assay: Identification of antibody-drug conjugate (ADC) payloads which are substrates of ATP-binding cassette drug efflux transporters: ABCB1-HeLa-KB-8-5-11 cell line with tariquidar
Details: KB-8-5-11 (P-gp) + tariquidar, viability, CellTiter-Glo, 48 h
Source text: Antibody-drug conjugates (ADCs) feature an antibody recognizing a specific protein joined to a potent toxic payload. Numerous antibody-drug conjugates have received FDA approval; however, clinical resistance arises. Resistance mechanisms include decreased expression or mutation of the antibody target, impaired payload release, or increased expression of ATP-binding cassette (ABC) efflux transporters associated with multidrug resistance. We therefore sought to characterize the interaction of ABC multidrug transporters with ADC payloads. We performed a high-throughput screen with 27 common ADC payloads using cells lines expressing ABC transporters P-glycoprotein (P-gp, encoded by ABCB1) or ABCG2 (encoded by ABCG2). Confirmatory assays were also performed using cells transfected to express P-gp, ABCG2, or MRP1 (encoded by ABCC1). Several commonly used ADC payloads were substrates of P-gp, including calicheamicin gamma1, monomethyl auristatin E, DM1, and DM4. All the pyrrolobenzodiazepines tested - SJG136, SGD-1882, SG2057, and SG3199 - were substrates of P-gp, ABCG2, and MRP1. […] These findings highlight the risk of transporter-mediated resistance with certain ADC payloads and underscore the importance of selecting payloads that evade ABC transporter recognition in future ADC development.
HEK-293 cells were transfected with empty vector (pcDNA) or vector containing the human ABCB1 (MDR-19), ABCG2 (R-5), or ABCC1 gene (MRP1) and were maintained in EMEM with 2 mg/mL G418 added to maintain transporter expression. The HeLa derivative KB-3-1 and the P-gp overexpressing KB-8-5-11 subline were maintained in DMEM; KB-8-5-11 additionally received 100 ng/mL colchicine. H460 parental cells were obtained from the Division of Cancer Treatment and Diagnosis Tumor Repository, National Cancer Institute at Frederick, MD and were cultured in RPMI. The ABCG2 expressing subline H460 MX20 was generated by selecting H460 cells in 20 nM mitoxantrone. Media in all cases was supplemented with 10% FBS and 1% penicillin-streptomycin. We explored 27 common ADC payloads, in two orthogonal, paired cell line sets-a drug selected and transfected set for each transporter--to identify substrates of the ABC transporters P-gp and ABCG2. Compounds were sourced from Levena Biopharma (San Diego, CA), Selleck Chem (Houston, TX), ChemieTek (Indianapolis, IN), or Microsource Discovery Systems (Gaylordsville, CT). Screening was performed as previously described. Briefly, cells were plated at a density of 500 cells/well in 1536 well plates with compounds added using a 1536-head pin tool (Kalypsys, San Diego CA). Cells were incubated with cytotoxic drugs and processed with CellTiter Glo reagent (Promega, Madison, WI) to determine viability after 48 hours. P-gp substrates were identified by comparing compound activity between paired sets of low-expressing (sensitive) and over-expressing (resistant) cell lines.

| Compound | Potency |
| --- | --- |
| CC[C@H](C)[C@@H]([C@@H](CC(=O)N1CCC[C@H]1[C@H](OC)[C@@H](C)C(=O)N[C@@H](Cc1ccccc1)C(=O)O)OC)N(C)C(=O)[C@@H](NC(=O)[C@H](C(C)C)N(C)C)C(C)C (NMe2Val-V[Dil][Dolaproine]F-OH) | 18.8 nM (active) |
| COc1cccc2c1C(=O)c1c(O)c3c(c(O)c1C2=O)C[C@@](O)(C(=O)CO)CC3OC1CC(N2CCOC(OC)C2)C(O)C(C)O1 (some centres not stated) | 10.6 nM (active) |
| CC[C@@]1(O)C(=O)OCc2c1cc1n(c2=O)Cc2cc3ccccc3nc2-1 | 375 nM (active) |
| CC[C@H](C)[C@@H]([C@@H](CC(=O)N1CCC[C@H]1[C@H](OC)[C@@H](C)C(=O)N[C@H](C)[C@@H](O)c1ccccc1)OC)N(C)C(=O)[C@@H](NC(=O)[C@H](C(C)C)N(C)C)C(C)C | 0.2 nM (active) |
| COc1cc2cc(c1Cl)N(C)C(=O)C[C@H](OC(=O)C(C)C)[C@]1(C)O[C@H]1[C@H](C)[C@@H]1C[C@@](O)(NC(=O)O1)[C@H](OC)C=CC=C(C)C2 | 0.1 nM (active) |
| CC[C@H](C)[C@@H]([C@@H](CC(=O)N1CCC[C@H]1[C@H](OC)[C@@H](C)C(=O)N[C@H](C)[C@@H](O)c1ccccc1)OC)N(C)C(=O)[C@@H](NC(=O)[C@@H](NC)C(C)C)C(C)C (H-[NMeV]V[Dil][Dolaproine]-X1) | 0.2 nM (active) |
| CC[C@H](C)[C@@H]1NC(=O)CNC(=O)[C@H]2Cc3c([nH]c4cc(O)ccc34)S(=O)C[C@H](NC(=O)CNC1=O)C(=O)N[C@@H](CC(N)=O)C(=O)N1C[C@H](O)C[C@H]1C(=O)N[C@@H]([C@@H](C)[C@@H](O)CO)C(=O)N2 (some centres not stated) | 4200 nM (active) |
